High-throughput results (PubChem BioAssay)
Most compounds without a hit are left out; they make up all but 7.1% or so of the library.
PINK1 expr mod: modulators of PINK1 expression; PINK1 immunofluorescence, high-content cytometry, 24 h; Potency, µM (titrated, usually from 76.6 µM), without a hit: top-dose activation (PINK1 increase), hits mostly activators; hit rate 0.2% among 410,000; AID 624263; active means well fitted activation curve with a large enough effect; inconclusive means small, poorly fitted or top-dose-only effect; cell line not stated here; further: potency means the concentration at half of the fitted maximal effect; % of control where 0% means no effect; nearly all actives have a fitted effect of over 65% in size
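Fluorescence from anti-PINK1 antibody, together with nuclear and cell stains, was scanned on a laser-scanning cytometer. Before staining, stable-line cells were incubated 24 hours with compounds at 5 concentrations; primary antibody 12 h at 10 degrees C.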
ATXN viability: viability counter-screen for ATXN expression inhibitors | S2 cells (HEK-293 line with an ATXN2-luciferase reporter) viability, CellTiter-Fluor protease fluorescence, 24 h | Potency, µM (top dose mostly 56.7 µM), most hits filed as cytotoxic | hit rate 0.49% among 400,000 | AID 651635; further: potency means the concentration at half of the fitted maximal effect; nearly all actives have a fitted effect of over 40% in size
ATXN2 expr inh: inhibitors of ATXN2 expression | hit rate 0.72% among 360,000 | Potency, µM (doses to about 57 µM), for inactives: at the top dose activity change, negative = inhibition, hits mostly inhibitors | HEK-293 ATXN2-luciferase reporter, luminescence, 24 h; further: potency means the concentration at half of the fitted maximal effect; on the % scale 0 is the no-effect control and ±100 the full control effect; nearly all actives have a fitted effect of over 55% in size
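qHTS (up to 57 uM final) was run with 24 h compound exposure of reporter cells at 37 °C. Each well was multiplexed: SteadyGlo luminescence measured ATXN2-luciferase expression after a fluorogenic Gly-Phe-AFC viability readout (25 uM final).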
SW480 rereplic: inducers of DNA re-replication in SW480 colon cancer cells. Potency, µM (top dose mostly 46.1 µM), without a hit: at the top dose re-replication activation, most hits filed as activators. AID 624297. SW480 DNA re-replication, Hoechst DNA content imaging, 48 h. hit rate 1.8% among 340,000; further: potency means the concentration at half of the fitted maximal effect; % of control where 0% means no effect; nearly all actives have a fitted effect of over 55% in size
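Per well, 250 cells were exposed to pinned compound for 48 hr. Nuclear DNA was visualised with Hoechst (40 min, 37 C) and total object intensity recorded by fluorescence scanning.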
MCF10A rerep: DNA re-replication induction in MCF 10a cells; MCF 10A DNA re-replication, Hoechst nuclear intensity, 48 h; Potency, µM (highest dose often 46.1 µM), without a hit: top-dose activity, positive = re-replication, actives largely listed as activators; hit rate 2.9% among 350,000; further: potency means the concentration at half of the fitted maximal effect; % of control where 0% means no effect; nearly all actives have a fitted effect of over 50% in size
IL1B secr inh: blocks inflammasome-driven IL-1 beta release. THP-1 LPS/ATP IL-1B secretion, AlphaLISA, 16 h; active compounds read low. activity change, % at 57.5 µM. hit rate 4.7% among 360,000. AID 743279; in the data active means activity change below about -50%; inconclusive means mostly about -30% to -49%; further: on the % scale 0 is the no-effect control and ±100 the full control effect
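THP-1 cells pretreated 1 hr with compounds (up to 57.5 uM final), then stimulated with LPS (250 ng/mL final) plus ATP (1.25 mM final); secreted IL-1B measured by AlphaLISA after 16 hr, decreased signal indicating inhibition.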
The depositor's hits bear a star; [ ] = remark or other dose. Unless noted, the call rests on the fitted dose curve; in most records, active means well fitted curve in the direction sought with a large enough effect; inconclusive means small, poorly fitted or top-dose-only effect, or another doubt; inactive means no such curve, though single readings can be large; an effect the other way counts as inactive or inconclusive.

For COc1cc(C(=O)Nc2ccncc2)c([N+](=O)[O-])cc1OC the results were PINK1 expr mod 3.7%, ATXN viability inactive, ATXN2 expr inh 3.9%, SW480 rereplic 5.5%, MCF10A rerep -0.7% and IL1B secr inh 23.3.
`CC(=O)Oc1ccc2c(c1)CC[C@@H]1[C@@H]2CC[C@]2(C)[C@@H](O)CC[C@@H]12` gave ATXN viability inconclusive and ATXN2 expr inh -8.5%.
Screening O=C1CCCN1CCCNc1nc(NCc2cccs2)nc2ccsc12 returned PINK1 expr mod 6.4%, ATXN viability inconclusive, ATXN2 expr inh -28.4% and IL1B secr inh -84.3*.
For Cc1cccc2sc(N(CCCN3CCOCC3)C(=O)CS(=O)(=O)c3ccc(F)cc3)nc12 the results were PINK1 expr mod 3.3%, ATXN viability inactive, ATXN2 expr inh 0.0%, SW480 rereplic -366.0%, MCF10A rerep 0.5% and IL1B secr inh -11.8.
For COC1=C(OC)C(=O)c2ccccc2C1=O the results were PINK1 expr mod 2.3%.
For CCOc1ccc(CC(=O)Nc2c(C(=O)Nc3ccc(OC)cc3OC)oc3ccccc23)cc1 the results were PINK1 expr mod 2.8%, ATXN viability inactive and ATXN2 expr inh -5.6%.
For COc1ccc(CNC2CCCc3ccccc32)c(OC)c1 (centres undefined) the results were PINK1 expr mod -0.1%, ATXN viability inactive, ATXN2 expr inh -10.5%, SW480 rereplic -2.9%, MCF10A rerep -4.4% and IL1B secr inh -50.1*.
Screening c1ccc(-c2ccccc2OCCCCn2ccnc2)cc1 returned PINK1 expr mod 2.8%, ATXN viability inactive, ATXN2 expr inh -15.0%, SW480 rereplic -2.8%[9.22 µM], MCF10A rerep 1.0% and IL1B secr inh -57.9*.
`COc1ccc(C(=O)O/N=C(\N)c2ccccc2)c(OC)c1` gave PINK1 expr mod -2.5%, ATXN viability inconclusive, SW480 rereplic inconclusive, MCF10A rerep 1.9% and IL1B secr inh -1.5.
For CCOC(=O)c1c(CSC(=N)N)n(-c2ccc(C)cc2)c2cc(Br)c(OC(C)=O)cc12 the results were PINK1 expr mod -5.2%, ATXN viability 25.1µM*, ATXN2 expr inh inconclusive, SW480 rereplic -4.8%, MCF10A rerep inconclusive and IL1B secr inh -75.8*.
For Cc1c(N2C(=O)CSC2=S)c(=O)n(-c2ccccc2)n1C the results were PINK1 expr mod 9.1%, ATXN viability inactive, ATXN2 expr inh -17.9%[11.3 µM], SW480 rereplic -4.7%, MCF10A rerep inconclusive and IL1B secr inh -77.4*.
`COc1ccccc1NC(=O)Cn1cc(S(=O)(=O)Cc2ccccc2)c2ccccc21` gave PINK1 expr mod -0.3%.
`CCOC(=O)C(CC)n1nnc2sc(-c3ccccc3)cc2c1=O` (centres undefined) gave PINK1 expr mod 0.4%, ATXN viability inactive and ATXN2 expr inh 10.7%.
Screening CCOC(=O)C1CCCN(C(=O)c2cnn(-c3ncc4c(n3)-c3ccccc3CCC4)c2C2CC2)C1 (centres undefined) returned PINK1 expr mod 0.7% and ATXN viability inactive.
For CC(=O)Nc1nc2cc3c(cc2s1)OCO3 the results were PINK1 expr mod 0.3%, ATXN viability inactive, ATXN2 expr inh 8.2%, SW480 rereplic -1.1%, MCF10A rerep inconclusive and IL1B secr inh -22.0.
CN(C)C(=O)COc1ccc(C(=O)/C=C/c2cccnc2)cc1 was read as PINK1 expr mod 2.4%, ATXN viability inconclusive, ATXN2 expr inh -1.0%, SW480 rereplic inconclusive, MCF10A rerep inconclusive and IL1B secr inh -101.0*.
`O=C(NCCc1ccccc1)c1sc2ncccc2c1-n1cccc1` gave PINK1 expr mod 2.2%, ATXN viability inconclusive and ATXN2 expr inh 21.7%.
CCC(=O)N1CCN(c2ccc(NC(=O)c3ccc([N+](=O)[O-])o3)cc2)CC1 was read as PINK1 expr mod -0.6%, ATXN viability inactive, ATXN2 expr inh 23.4%, SW480 rereplic -0.4%, MCF10A rerep 11.0% and IL1B secr inh -102.6*.
`COc1cc2nc(=S)n3[nH]c(CCn4nc(C)cc4C)nc3c2cc1OC` gave PINK1 expr mod 1.8%, ATXN viability inconclusive, ATXN2 expr inh -17.9%, SW480 rereplic 13µM*, MCF10A rerep 2.6% and IL1B secr inh 7.3.
`COc1ccc(OCC(=O)NC2CCCc3ccccc32)cc1` (centres undefined) gave PINK1 expr mod 3.2%, ATXN viability inactive, ATXN2 expr inh -27.5%, SW480 rereplic -27.9%, MCF10A rerep -3.4% and IL1B secr inh -86.8*.
`O=C(Nc1nc2cc3c(cc2s1)OCO3)c1ccco1` gave PINK1 expr mod 5.8%, ATXN viability inactive, ATXN2 expr inh inconclusive, SW480 rereplic inconclusive, MCF10A rerep inconclusive and IL1B secr inh -1.6.
Screening Cc1ccc(CSc2sc(C(=O)c3ccccc3)c(N)c2C#N)cc1 returned PINK1 expr mod 4.0%, ATXN viability inactive, ATXN2 expr inh 20.4%, SW480 rereplic -3.3%, MCF10A rerep inconclusive and IL1B secr inh 26.5.
For O=C(NCCCN1CCOCC1)c1ccc(Sc2ccccc2Cl)c([N+](=O)[O-])c1 the results were PINK1 expr mod 11.6%, ATXN viability inactive, ATXN2 expr inh -14.3%, SW480 rereplic inconclusive, MCF10A rerep inconclusive and IL1B secr inh -52.4*.
CN(C)c1cccc(F)c1C(=O)NC(=O)Nc1ccc(Cl)cc1 was read as PINK1 expr mod 1.3%, ATXN viability inactive, ATXN2 expr inh -7.6%, SW480 rereplic inconclusive, MCF10A rerep 10.3µM* and IL1B secr inh 33.1.
For COc1ccc(C(=O)NCC(=O)OCC(=O)c2ccc3ccccc3c2)cc1 the results were PINK1 expr mod 0.2%.
Screening N#C/C(=C(/O)c1ccc2c(c1)OCO2)c1nc2cc(C(F)(F)F)ccc2s1 returned PINK1 expr mod 14.1µM*, ATXN viability inactive, ATXN2 expr inh inconclusive, SW480 rereplic inconclusive, MCF10A rerep 9.8% and IL1B secr inh -54.2*.
`O=C(Nc1cccc(Cl)c1)N1CCN(C/C=C/c2ccccc2)CC1` gave SW480 rereplic -7.4%, MCF10A rerep 1.4% and IL1B secr inh -51.0*.
`CC(/C=C/c1ccc(N(C)C)cc1)=N/N=C1/NC(=O)CC(C(=O)Nc2ccc(Cl)cc2)S1` (centres undefined) gave PINK1 expr mod -0.8%, ATXN viability inconclusive, ATXN2 expr inh 25.9%, SW480 rereplic 20.6µM*, MCF10A rerep 6.51µM* and IL1B secr inh -5.9.
